Test results from PubChem BioAssay AID672 (University of Pittsburgh Molecular Library Screening Center, 2007).
This is one part of the list. Active and inactive are the calls of the source. How the calls were made is not given here.

Assay: H2O2 generation by compounds in DTT – biochemical, probe assessment, artefact control, dose response (AID 672)
Conditions: Redox cycling H2O2 generation, phenol red/HRP

SMILES: CCc1ccc(NC(=O)CSc2nc3ccccc3c(=O)n2CCN2CCOCC2)cc1
- EC50: > 50 µM (inactive)
